Screen size: about 48,000 compounds; about 13,000 (27%) showed an effect of 50% or more. The list shows a part of the results.
What follows are molecules tested on Wolbachia pipientis (assay: Anti-Wolbachia Cell-Based Screen). Details: 5 µM.
Type: functional
Set-up: scale not given: in the data most compounds retested in dose-response had high values
In the case of `c1cc(CCN2CCN(c3ccc4nncn4n3)CC2)ccn1`, the “Percent Effect” value is reported as 116%. `c1cnn(CC2CN(Cc3ccc(-n4ccnc4)cc3)CCO2)c1` (stereo not given) was tested, and the “Percent Effect” value was -4.298%. In the case of `CS(=O)(=O)c1ccc(CNC(=O)N2CCC(C(N)=O)C2)cc1` (stereo not given), the “Percent Effect” value is reported as -0.5949%. For `Cc1ccc(Oc2c(F)cccc2OC[C@@H](N)CC(C)C)cc1`, the “Percent Effect” value was 105.2%. For `Br.Cc1cc(C)nc(NCCC(=O)NCCn2ccnc2C)n1`, the “Percent Effect” value was 178%. In the case of `CCc1nc2c(c(N3CCOCC3)n1)CCN(C(=O)c1ccon1)CC2`, the “Percent Effect” value is reported as 0.9669%. With `COc1ccc(CN)c(OC(F)F)c1.Cl` the “Percent Effect” value was -5.611%. With `Cc1ccc2ncn(CC(O)CN3CCC(C)CC3)c(=O)c2c1` (stereo not given) the “Percent Effect” value was 8.084%. For `CCN1CC(C(=O)N2CC(Oc3ccccc3F)C2)CC1=O` (stereo not given), the “Percent Effect” value was -11.41%. In the case of `O=C(CCCc1nc2ccccc2[nH]1)N1CCCC(n2cccn2)C1` (stereo not given), the “Percent Effect” value is reported as -6.233%. In the case of `Cc1noc(Cl)c1CC(=O)NCC(C)(O)c1ccc(F)cc1F` (stereo not given), the “Percent Effect” value is reported as 5.104%. `COc1ccc(C(=O)NCC(C)(O)CCc2ccccc2)cc1` (stereo not given) was tested, and the “Percent Effect” value was -2.442%. For `COCCN(Cc1noc(-c2ccc(OC)cc2)n1)C1CC1`, the “Percent Effect” value was 20.29%. For `CN1CCN(c2nccc(-c3cncnc3C3CCCCC3)n2)CC1`, the “Percent Effect” value was 58.46%. For `CN(C)C(=O)CCC[S+]([O-])Cc1ccc(Cl)c(Cl)c1` (stereo not given), the “Percent Effect” value was -0.5151%. In the case of `Cc1ccc(F)c2c1N(C(=O)c1cn(CC(=O)N(C)C)nn1)CCC2`, the “Percent Effect” value is reported as 115.7%. In the case of `Cc1ccc(N2CC[C@@H]3[C@@H]2CCN3C(=O)Cc2ccccc2)nn1.O=C(O)C(F)(F)F`, the “Percent Effect” value is reported as 108%. With `Cc1ccc(NC(=O)NC(C)C(=O)N2CCS(=O)(=O)CC2)cc1` (stereo not given) the “Percent Effect” value was -2.937%. In the case of `CC(C)CN1CCN(Cc2nc3c(s2)CCCC3)[C@H]2CS(=O)(=O)C[C@H]21`, the “Percent Effect” value is reported as -7.173%. For `Cc1nc(C2CCCN(C(=O)C(C)(C)n3cc(Cl)cn3)C2)no1` (stereo not given), the “Percent Effect” value was -4.996%. `O=C(C[C@@H]1COC[C@H]2CN(Cc3ccc(F)cc3)C[C@@H]12)N1CCOCC1.O=C(O)C(F)(F)F` was tested, and the “Percent Effect” value was 19.83%. In the case of `O=C(O)C(F)(F)F.O=C(O)C(F)(F)F.c1cn2c(n1)CN(C1CCOCC1)CC(CN1CCCC1)C2` (stereo not given), the “Percent Effect” value is reported as -10.3%. With `CN1CCN(C(=O)c2cnc3c(cnn3C3CCCC3)c2)CC1` the “Percent Effect” value was 4.55%. In the case of `COC(=O)c1ccc(N2CCN(CCS(C)(=O)=O)C(C)C2)cc1` (stereo not given), the “Percent Effect” value is reported as 130.9%. In the case of `Cc1nccn1CCCC(=O)N1CCCN(c2cccnn2)CC1`, the “Percent Effect” value is reported as 66.22%. In the case of `CN(C)C(=O)COCC1CN(S(C)(=O)=O)Cc2ncn(C)c21.O=C(O)C(F)(F)F` (stereo not given), the “Percent Effect” value is reported as 94.11%. `CCNC(=O)NC(=O)CNC(C)(CC)c1nc(C)cs1` (stereo not given) was tested, and the “Percent Effect” value was 6.164%. In the case of `CCc1cnc2c(c1Nc1ccccc1OC)c(=O)n(C)c(=O)n2C`, the “Percent Effect” value is reported as 117.3%. In the case of `O=C(c1cnc2[nH]c(=O)[nH]c(=O)c2c1)N1CCCC1C1CCCC1` (stereo not given), the “Percent Effect” value is reported as -0.6345%. In the case of `COc1ccc(OC)c(CCNC(=O)NC(C)Cn2ccnc2)c1` (stereo not given), the “Percent Effect” value is reported as -5.904%. `CN1CCN(C2CCN(Cc3ccc(Cl)cc3)CC2)C1=O` was tested, and the “Percent Effect” value was -21.74%. With `CNC(=O)NC(=O)C(NCc1ccccc1)c1ccccc1` (stereo not given) the “Percent Effect” value was 7.195%. In the case of `O=C(O)C(F)(F)F.c1nc(COCC2CC2)c2n1CCCN(CC1CC1)C2`, the “Percent Effect” value is reported as -4.563%. With `CC(=O)c1c(F)cccc1NC1CCN(S(=O)(=O)C2CC2)CC1` the “Percent Effect” value was 15.22%. In the case of `FC(F)(F)c1cccnc1N1CCC(OC2CCOCC2)CC1`, the “Percent Effect” value is reported as 1.629%. With `COCCC1(CO)CCCN(C(=O)c2ccc(C(C)C)[nH]c2=O)C1` (stereo not given) the “Percent Effect” value was 9.971%. `CC(NC(=O)NCCCc1n[nH]c(N)c1C#N)c1cccs1` (stereo not given) was tested, and the “Percent Effect” value was -7.784%. For `O=C(CCc1cc(Br)cs1)NCCCn1ccnc1`, the “Percent Effect” value was -0.5451%. `COCC(=O)N[C@H]1C[C@@H](Cc2cc(CN3CCCCC3)on2)C1(C)C` was tested, and the “Percent Effect” value was 11.93%. With `Cl.O=C(NC1CCCC1)c1cc(C2CCCNC2)n[nH]1` (stereo not given) the “Percent Effect” value was 150.1%. With `CNC(=O)c1nc(Cn2ncc3ccccc3c2=O)no1` the “Percent Effect” value was -11.19%. For `OC1(Cn2ccc3ncccc32)CCN(Cc2cccnc2)CC1`, the “Percent Effect” value was 93.84%. `Cc1ccc2c(c1)CCC21CCN(C(=O)CN(C)C)CC1.O=C(O)C(F)(F)F` was tested, and the “Percent Effect” value was -5.589%. For `c1csc(CNc2ccccc2Cn2cncn2)c1`, the “Percent Effect” value was 2.841%. `COCCNC(=O)C1CCCN1S(=O)(=O)c1sc(=O)[nH]c1C` (stereo not given) was tested, and the “Percent Effect” value was -10.99%. `COc1ccccc1CN1CCCC(n2cccn2)C1` (stereo not given) was tested, and the “Percent Effect” value was -0.1221%. With `COc1cccc(CNc2cc(CO)ccc2Cl)c1` the “Percent Effect” value was -79.64%. In the case of `O=C(c1cccnc1N1CCOCC1)N1CCCC(n2ccnc2)C1` (stereo not given), the “Percent Effect” value is reported as -11.91%. In the case of `O=C([C@@H]1CCCO1)N1CCN(Cc2ccncc2)c2ncccc2C1`, the “Percent Effect” value is reported as 98.82%. With `Cc1ccc(CN(C)C(=O)CN2CCCC2Cn2cccn2)o1` (stereo not given) the “Percent Effect” value was 15.96%. With `Br.COc1ccc(OCCc2cc(C3CCN(CC(C)C)C3)n[nH]2)cc1` (stereo not given) the “Percent Effect” value was 140.6%. In the case of `CN(CCN1CCCCC1)C(=O)c1cc(CN2CCOCC2)on1`, the “Percent Effect” value is reported as 7.335%. With `CCc1nc(C)sc1CN1C[C@@H](C)[C@@](C)(O)C1` the “Percent Effect” value was 98.2%. For `CSCCC(=O)N1CCC(c2nnc(CN(C)CCO)n2C)CC1`, the “Percent Effect” value was 26.9%. With `CCN1CCC2(CC1)c1nc[nH]c1CCN2S(C)(=O)=O` the “Percent Effect” value was -21.15%.

From ChEMBL document CHEMBL3988442, “University of Dundee, Small-Polar-MMV Screening Library” (2021)
